Compounds without any hit were thinned out: in the full panel of roughly 83,000, 20% have a hit.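 Interpretation: 100, growth as untreated; towards 0, rising growth inhibition; 0, no net growth; 0 to -100, cell death. Compounds scoring below 10 were considered active.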 Unmarked numbers belong to inactive results. The source made the active and inactive calls.

For the first test, the system named is OVCAR-4 ovarian. In words: NCI-60 one-dose screen, 48 h (100 = growth as untreated, 0 = no growth, -100 = all killed). To be noted: 10 µM unless noted.
For the compound `NC(=O)[C@@H]1CC2CCC1C2` (stereo not given in full), the growth was 106%.

Regarding `C=C(C)[C@@H]1CC[C@]2(C=O)CC[C@]3(C)[C@H](CC[C@@H]4[C@@]5(C)C/C(=C/c6cccnc6)C(=O)C(C)(C)[C@@H]5CC[C@]43C)[C@@H]12`, the growth is 64.6%.

With `Cc1cc(N(CCNc2ccnc3cc(Cl)ccc23)Cc2ccco2)nc(Cl)n1`, the growth was -59.7% (active).

For `CN(C)c1ccc(N)c2ccccc12`, the growth is 27.7%.

Consider `CSc1ccc(N(C)c2nc(C)nc3c2CCC3)cc1`, for which the growth is 38.2%.

Take `C=C(C)[C@@H]1CC[C@]2(C(=O)NNC(=O)c3cccnc3)CC[C@]3(C)[C@H](CC[C@@H]4[C@@]5(C)CCCNC(C)(C)[C@@H]5CC[C@]43C)[C@@H]12`: the growth was 75.3%.

The next test concerns SK-OV-3 ovarian. The description is as above. The conditions noted are these: 10 µM unless noted.
For the compound `O=C1c2ccccc2C(=Cc2ccccc2)c2ccccc21`, the growth was -3.56% (active).

Consider `N#CC1=C(N)Oc2c(sc3c(F)cccc23)C1c1ccc(Cl)cc1` (stereo not given), for which the growth is 31%.

Turning to `O=C(Nc1ccc(/C=C2\SC(=O)N(Cc3ccc(OC(F)(F)F)cc3)C2=O)cc1)c1ccc(Cl)c([N+](=O)[O-])c1`, the growth was 93.7%.

As for `C[C@@H](C(=O)O)c1ccc2c3cc(Cl)ccc3n(Cc3cc(=O)oc4ccc(Cl)cc34)c2c1`, the growth was 96.9%.

Consider `Cn1c(=O)c2c(nc(Br)n2CC(=O)Nc2ccc(F)cc2)n(C)c1=O`, for which the growth was 102%.

On to `COC(=O)C(N)CSC(c1ccccc1)(c1ccccc1)c1ccccc1` (stereo not given), for which the growth was 19.4%.

With `NS(=O)(=O)c1ccc(CCNC(=O)/C=C/c2ccc(Cl)cc2)cc1`, the growth is 105%.

For the compound `C[C@H]1[C@H]2C3=CC[C@@H]4[C@@]5(C)C/C(=C/c6ccco6)C(=O)C(C)(C)[C@@H]5CC[C@@]4(C)[C@]3(C)CC[C@@]2(C(=O)N2CCOCC2)CC[C@@H]1C`, the growth is 107%.

For the compound `COC1=C(Br)C(=O)C(OC)=C(Br)C1=O`, the growth is 110%.

Regarding `Cn1cc(-c2csc(-c3cn(CCN)c4ccc(F)cc34)n2)c2cccnc21`, the growth is 78%.

Regarding `O=C1/C(=C\c2ccco2)SC(=S)N1CCc1ccc(O)cc1`, the growth was 100%.

`COc1cccc(-c2nn(-c3ccccc3)cc2-c2ccnc(NCCNS(=O)(=O)c3ccccc3)c2)c1`: the growth is 43.3%.

Take `C[C@]12CC[C@@H]3c4ccc(O)cc4CC[C@H]3[C@@H]1C[C@H](O)[C@@H]2O`: the growth was 120%.

Regarding `COc1cc2c3c(c4c5ccccc5[nH]c4c2c(OC)c1OC)C(=O)N(O)C3=O`, the growth is 48.8%.

Consider `Clc1cc(Cl)cc(Nc2ccc3c(OCCCN4CCOCC4)cccc3n2)c1`, for which the growth is 75.8%.

Regarding `C/C(=N/NC(N)=S)C(=O)O`, the growth was 107%.

On to `CCCCC[C@H]1C/C=C2/C(=O)C(Cl)=C[C@@H]2C/C=C\CCCC(=O)O1`, for which the growth was -15.2% (active).

For `Cn1c2ccccc2c2c3c(c4c5cccnc5[nH]c4c21)C(=O)N(O)C3=O`, the growth is 37.5%.

Regarding `O=C1CN(c2ccccc2)C(=O)C1C(=O)Nc1ccc(Cl)c(Cl)c1` (stereo not given), the growth is 20.3% [100 µM].

For the compound `CCc1cccc(CC)c1NC(=O)c1sc2nc3c(cc2c1N)CCCC3`, the growth is 81.9%.

As for `Cc1cccc2c1NC(=O)[C@@]21[C@H](C(=O)c2ccccc2)[C@]2(C(=O)Nc3ccccc32)[C@H]2CCCN21`, the growth was 11.1% [100 µM].

Turning to `C[C@H]1OC(=O)/C=C/[C@@H](O)[C@@H](O)CCCCCCCC[C@@H]1O`, the growth was 94.9%.

Take `COc1cccc(-c2nn(-c3ccccc3)cc2-c2ccnc(NCCNS(=O)(=O)c3cccc(F)c3)c2)c1`: the growth is 46.6%.

`CCCC(=O)N1CCCCC1CC` (stereo not given): the growth was 111%.

Regarding `CC(=O)O[C@@H]1CCN2C(=O)N(C)c3ccccc3[C@@H]2C1`, the growth is 101%.

For `O=C(/C=C\c1ccc2c(c1)OCO2)/C=C/c1ccc2c(c1)OCO2`, the growth was 92%.

For `O=C1NC(c2ccc(Cl)c(Cl)c2)=C/C1=C\c1ccccc1`, the growth is 100%.

Regarding `O=C1C=Cc2ncccc2C1=O`, the growth is 83.5%.

In the case of `COc1ccc(C2C(C#N)=C(N)Oc3c2sc2c(F)cccc32)cc1` (stereo not given), the growth was 20.7%.

As to `COC(=O)[C@]12CC[C@@H](C)[C@H](C)[C@@H]1C1=CC[C@@H]3[C@@]4(C)C(c5ncon5)=C[C@@](C)(CO)C4=CC[C@@]3(C)[C@]1(C)CC2`, the growth is 68.9%.

Turning to `Cc1cc2nc3c4cc(Cl)ccc4n(CCN(C)C)c3nc2cc1C`, the growth is 31.1%.

`COc1cc2c(cc1-c1c(C)noc1C)ncc1nc(C3CC3)n([C@H](C)COC(F)F)c12`: the growth is 1.36% (active).

As to `CCCCC[C@H]1CC=C2C(=O)C(Cl)=C[C@@H]2CC=CCCCC(=O)O[C@@H](CCCCC)CC=C2C(=O)C(Cl)=C[C@@H]2CC=CCCCC(=O)O[C@@H](CCCCC)CC=C2C(=O)C(Cl)=C[C@@H]2CC=CCCCC(=O)O1`, the growth was 120% [8 µM].

Turning to `NC(=O)[C@@H]1CC2CCC1C2` (stereo not given in full), the growth is 101%.

For `C=C(C)[C@@H]1CC[C@]2(C=O)CC[C@]3(C)[C@H](CC[C@@H]4[C@@]5(C)C/C(=C/c6cccnc6)C(=O)C(C)(C)[C@@H]5CC[C@]43C)[C@@H]12`, the growth was 117%.

With `Cc1cc(N(CCNc2ccnc3cc(Cl)ccc23)Cc2ccco2)nc(Cl)n1`, the growth is -36.3% (active).

Regarding `CN(C)c1ccc(N)c2ccccc12`, the growth is 85.2%.

In the case of `CSc1ccc(N(C)c2nc(C)nc3c2CCC3)cc1`, the growth was 19.5%.

Turning to `C=C(C)[C@@H]1CC[C@]2(C(=O)NNC(=O)c3cccnc3)CC[C@]3(C)[C@H](CC[C@@H]4[C@@]5(C)CCCNC(C)(C)[C@@H]5CC[C@]43C)[C@@H]12`, the growth was 107%.
